High-throughput results (PubChem BioAssay)
Pol beta inh – inhibitors of human DNA polymerase beta | AID 485314 | Potency, µM (series often up to 114 µM), without a hit: at the top dose activity change, negative = inhibition, hits mostly inhibitors | Pol beta primer extension/strand displacement, fluorescence kinetic | hit rate 1.3% among 340,000 | P06746; further: on the % scale 0 is the no-effect control and ±100 the full control effect
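Homogeneous kinetic assay of primer extension and strand displacement by 10 nM Pol beta, preincubated 15 min at room temperature with compound before 50 nM substrate (final) was added. Read at 0 and 10 min; four-parameter Hill fit.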
FEN1 inh-1 – blocks human flap endonuclease 1; P39748; Recombinant FEN1 flap cleavage, fluorescence, 15 min; AID 588795; Potency, µM (titrated, usually from 114 µM), for the others: top-dose activity change, negative = inhibition, usual class: inhibitors; hit rate 0.35% among 390,000; further: on the % scale 0 is the no-effect control and ±100 the full control effect; nearly all actives have a fitted effect of over 65% in size
Target sequence (P39748 whole entry, looked up): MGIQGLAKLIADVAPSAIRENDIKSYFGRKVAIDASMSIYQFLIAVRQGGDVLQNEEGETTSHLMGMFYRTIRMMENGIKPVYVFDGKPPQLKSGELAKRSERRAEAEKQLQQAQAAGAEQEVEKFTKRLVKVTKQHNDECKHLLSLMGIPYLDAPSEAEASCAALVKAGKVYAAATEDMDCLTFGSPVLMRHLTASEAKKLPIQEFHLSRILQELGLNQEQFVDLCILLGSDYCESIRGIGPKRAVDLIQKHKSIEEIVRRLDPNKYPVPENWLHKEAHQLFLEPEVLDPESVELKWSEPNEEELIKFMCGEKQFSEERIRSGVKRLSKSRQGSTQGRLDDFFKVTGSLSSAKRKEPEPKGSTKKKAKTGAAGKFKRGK
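With each library titrated from low to high concentration, compounds met 10 nM FEN1 for 15 min at room temperature before 50 nM substrate was added; readings at 0 and 15 min fed four-parameter Hill curve fits.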
Pol kappa inh – inhibitors of human DNA polymerase kappa. Q9UBT6. purified Pol kappa, fluorescent DNA synthesis assay, 10 min. Potency, µM (series often up to 107 µM), inactives show at the highest dose activity, negative = inhibition, hits mostly inhibitors. hit rate 0.53% among 400,000. AID 588579; further: on the % scale 0 is the no-effect control and ±100 the full control effect
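Kinetic fluorescence screen: compound preincubated 15 min RT with 10 nM enzyme; 50 nM substrate (final) initiates; reads at 0/10 min.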
WRN helicase inh – inhibitors of human WRN helicase; Q14191; WRN helicase unwinding, fluorescent forked duplex, kinetic; Potency, µM (highest dose often 114 µM), for inactives: at the highest dose activity change, negative = inhibition, most hits filed as inhibitors; hit rate 0.46% among 360,000; AID 651768; further: on the % scale 0 is the no-effect control and ±100 the full control effect; nearly all actives have a fitted effect of over 55% in size
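Kinetic fluorescence helicase assay: unwinding of a quenched forked DNA duplex (100 nM final) with 2 mM ATP final raises red fluorescence (525/598 nm). Compounds sat 15 min at room temperature with 20 nM WRN beforehand.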
POLH inh – blocks human DNA polymerase eta activity. Q9Y253. recombinant Pol eta, fluorescent DNA replication assay. Potency, µM (titrated, usually from 114 µM), without a hit: at the highest dose activity change, negative = inhibition, most hits filed as inhibitors. hit rate 1.2% among 390,000; further: on the % scale 0 is the no-effect control and ±100 the full control effect
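Fluorescent replication assay: 50 nM final substrate added after a 15 min room-temperature compound preincubation with 10 nM enzyme. Signal taken at 0 min and again at 10 min.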
Pol iota inh – blocks human DNA polymerase iota activity | Q9UNA4 | Potency, µM (titrated, usually from 115 µM), inactives show top-dose activity, negative = inhibition, actives largely listed as inhibitors | hit rate 1% among 390,000 | Pol iota fluorescent replication assay, 10 min
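Pol iota at 10 nM preincubated 15 min with compounds at room temperature; reaction started with fluorescent substrate, 50 nM final. Fluorescence read kinetically at 0 and 10 min; buffer-only wells as negative control.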
FEN1 inh-2 – confirmation of human FEN1 inhibitors; hit rate 79% among 880; AID 720498; shares compounds with FEN1 inh-1; FEN1 flap cleavage, TAMRA/BHQ2 fluorogenic DNA substrate; Potency, µM, hits mostly inhibitors; further: nearly all actives have a fitted effect of over 60% in size
Numbers without * were called inactive; ! = repeats disagree; [ ] = dose if it differs, or a comment. Shown are actives, neighbours in structure and some others; about 2.4% of the full set was active somewhere. The call rests on the fitted dose curve; in most records, active means well fitted curve in the direction sought with a large enough effect; inconclusive means small, poorly fitted or top-dose-only effect, or another doubt; inactive means no such curve, though single readings can be large; an effect the other way counts as inactive or inconclusive. Potency means the concentration at half of the fitted maximal effect.

Screening C[C@](N)(Cc1ccc(O)cc1)C(=O)O returned Pol beta inh 0%[57.1 µM], FEN1 inh-1 -5%[57.1 µM], Pol kappa inh 3%[60.1 µM], POLH inh -5%[57.1 µM] and Pol iota inh inconclusive.
For COc1ccc(CCN2CC(C(=O)NCCc3ccccc3)CC2=O)cc1OC (stereo not drawn) the results were Pol beta inh inconclusive, FEN1 inh-1 -5%, Pol kappa inh 4%, WRN helicase inh -7%, POLH inh -16% and Pol iota inh 27%.
Screening O=C(CSc1nc(-c2ccccc2)nc2ccc(F)cc12)Nc1ccc(C(=O)O)cc1 returned Pol beta inh -10%, FEN1 inh-1 inconclusive, Pol kappa inh -14%, WRN helicase inh -21%[57.1 µM], POLH inh inconclusive, Pol iota inh -6% and FEN1 inh-2 60*.
`NCCNc1ncnc2ccc(-c3ccc4c(c3)OCO4)cc12` gave FEN1 inh-2 27*.
`O=C1C=CC(=O)N1Cc1ccncc1` gave FEN1 inh-1 -5%, Pol kappa inh -11%, WRN helicase inh -9%, POLH inh inconclusive and Pol iota inh 9%.
For CCOc1ccc(C[C@H]2NC(=O)CCSSC[C@@H](C(=O)N3CCC[C@H]3C(=O)N[C@@H](CCCN)C(=O)NCC(N)=O)NC(=O)[C@H](CC(N)=O)NC(=O)[C@H]([C@@H](C)O)NC(=O)[C@H]([C@@H](C)CC)NC2=O)cc1 the results were Pol kappa inh -7%[12 µM].
Screening O=c1c2c(-c3ccccc3)csc2nc2c3ccccc3c(NCCN3CCOCC3)nn12 returned Pol beta inh inconclusive, FEN1 inh-1 40µM*, Pol kappa inh -21%, WRN helicase inh 37%, POLH inh -12%, Pol iota inh -26% and FEN1 inh-2 21*.
Screening COc1ccc(N2Cc3ccccc3C2=O)cc1 returned Pol beta inh -1%, FEN1 inh-1 4%, Pol kappa inh -5%, WRN helicase inh -15%, POLH inh -23% and Pol iota inh 10%.
For CN(C)CCCN1C(=O)c2cccc3cccc(c23)C1=O the results were Pol beta inh inconclusive, FEN1 inh-1 inconclusive, Pol kappa inh -21%, WRN helicase inh -3%[11.6 µM], POLH inh -5%, Pol iota inh 26% and FEN1 inh-2 67*.
Screening Cc1cc(C)c2c(=N)c3ccccc3n(CCCCCCCCn3c4ccccc4c(=N)c4c(C)cc(C)nc43)c2n1 returned FEN1 inh-1 7.1µM*, Pol kappa inh -35%, WRN helicase inh 50µM*, POLH inh inconclusive, Pol iota inh inconclusive and FEN1 inh-2 5.4*.
`CN1CCN(c2ncnc3ccc(-c4cccc(C#N)c4)cc23)CC1` gave Pol kappa inh 4%[60.1 µM].
`O=C(COc1ccccc1C(=O)Nc1cccnc1)Nc1ccc(Br)cc1` gave FEN1 inh-1 5%, Pol kappa inh 9% and Pol iota inh -19%.
Screening Cc1cnc(CNc2cc(-c3ccc(N(C)C)cc3)ncn2)cn1 returned Pol kappa inh 2%[60.1 µM].
CCc1ccccc1NC(=O)C1CCC(CNS(=O)(=O)c2ccc3c(c2)CC(C)N3C(C)=O)CC1 (stereo not drawn) was read as Pol beta inh 5%, FEN1 inh-1 0%, Pol kappa inh 9%, POLH inh -11% and Pol iota inh 5%.
O=C(Nc1ncc(Cc2ccccc2)s1)C1CCN(C(=O)c2ccco2)CC1 was read as FEN1 inh-1 -16%, Pol kappa inh 2% and Pol iota inh -14%.
Screening CCc1nnc(N/N=C/c2c(Cl)cccc2Cl)n1N returned Pol beta inh 15%, FEN1 inh-1 7%, Pol kappa inh -6%, WRN helicase inh -8%[11.6 µM], POLH inh -2%, Pol iota inh 13µM* and FEN1 inh-2 inconclusive.
Screening CN(C)c1ccc(/C=C2/C[N+](C)(C)C/C(=C/c3ccc(N(C)C)cc3)C2=O)cc1 returned FEN1 inh-1 inconclusive, Pol kappa inh -25%, WRN helicase inh 20µM*, POLH inh inconclusive, Pol iota inh -19% and FEN1 inh-2 inconclusive.
`Cc1nc2cnc(N3CCN(C)CC3)nc2n(C2CC2)c1=O` gave Pol kappa inh -10%[60.1 µM].
For Cc1ccccc1OCC(=O)NC(Cc1c[nH]c2ccccc12)C(=O)O (stereo not drawn) the results were Pol beta inh 4%, FEN1 inh-1 8%, Pol kappa inh -6%, WRN helicase inh -4%, POLH inh -19% and Pol iota inh 29%.
For COc1cccc(OCC(=O)Nc2nnc3n2CCS3)c1 the results were Pol beta inh 16%, FEN1 inh-1 -9%, Pol kappa inh -5%[60.1 µM], POLH inh 3% and Pol iota inh 3%.
Screening CN(C)C=Nc1ccc2nc3c(cc2c1)[nH]c1ccccc13 returned Pol beta inh inconclusive, FEN1 inh-1 inconclusive, Pol kappa inh -3%, WRN helicase inh inconclusive, POLH inh inconclusive, Pol iota inh -19% and FEN1 inh-2 30*.
O=C(NCCCN1CCCC1)c1cc2c(Cl)nc3ccccc3c2s1 was read as Pol beta inh 27%, FEN1 inh-1 40µM*, Pol kappa inh -6%, WRN helicase inh 37%, POLH inh 7%, Pol iota inh -10% and FEN1 inh-2 38*.
O=c1oc(-c2cccnc2)nc2ccccc12 was read as Pol beta inh -5%, FEN1 inh-1 -5%, Pol kappa inh 8%, WRN helicase inh -26%, POLH inh -17% and Pol iota inh 6%.
Screening O=C(Cc1ccccc1)NC(c1ccco1)c1cc(Cl)c2cccnc2c1O (stereo not drawn) returned FEN1 inh-2 30*.
For CNc1ncnc2ccc(-c3ccc4c(c3)OCO4)cc12 the results were Pol kappa inh -3%[60.1 µM].
Cc1ccc(-c2cc(C(=O)Nc3ccc(S(=O)(=O)Nc4ncccn4)cc3)[nH]n2)c(O)c1C was read as Pol beta inh inconclusive, FEN1 inh-1 inconclusive, Pol kappa inh -31%, WRN helicase inh inconclusive, POLH inh 45µM*, Pol iota inh inconclusive and FEN1 inh-2 inconclusive.
For O=[N+]([O-])c1ccc(/C=N/Nc2nc(N3CCCCCC3)nc(N3CCCCCC3)n2)o1 the results were Pol beta inh inconclusive, FEN1 inh-1 35µM*, Pol kappa inh -10%, WRN helicase inh -15%, POLH inh -18%, Pol iota inh -10% and FEN1 inh-2 38*.
`CCOC(=O)c1ccc(NC(=O)Nc2cccc(C)n2)cc1` gave Pol beta inh 1%, FEN1 inh-1 -2%, Pol kappa inh -1%, WRN helicase inh 3%, POLH inh -6% and Pol iota inh -15%.
For COc1ccccc1Nc1nc(NCCCN(C)C)nc(N)c1[N+](=O)[O-] the results were Pol beta inh 18µM*, FEN1 inh-1 56µM*, Pol kappa inh -19%, WRN helicase inh 79µM*, POLH inh -24%, Pol iota inh -21% and FEN1 inh-2 60*.
